Assay outcomes deposited in PubChem by National Center for Advancing Translational Sciences (NCATS).
LmPK inhibitor: blocks Leishmania mexicana pyruvate kinase activity. purified LmPK, Kinase-Glo ATP luminescence, 1 h. actives 0.37% (n = 290,000). Potency, µM (titrated, usually from 57.5 µM), for inactives: at the highest dose activity change, negative = inhibition, usual class: inhibitors. Q27686; note: potency is the fitted concentration of half-maximal effect; % is set by controls: 0 for no effect and ±100 for the full control effect
Target sequence (Q27686 whole entry, looked up): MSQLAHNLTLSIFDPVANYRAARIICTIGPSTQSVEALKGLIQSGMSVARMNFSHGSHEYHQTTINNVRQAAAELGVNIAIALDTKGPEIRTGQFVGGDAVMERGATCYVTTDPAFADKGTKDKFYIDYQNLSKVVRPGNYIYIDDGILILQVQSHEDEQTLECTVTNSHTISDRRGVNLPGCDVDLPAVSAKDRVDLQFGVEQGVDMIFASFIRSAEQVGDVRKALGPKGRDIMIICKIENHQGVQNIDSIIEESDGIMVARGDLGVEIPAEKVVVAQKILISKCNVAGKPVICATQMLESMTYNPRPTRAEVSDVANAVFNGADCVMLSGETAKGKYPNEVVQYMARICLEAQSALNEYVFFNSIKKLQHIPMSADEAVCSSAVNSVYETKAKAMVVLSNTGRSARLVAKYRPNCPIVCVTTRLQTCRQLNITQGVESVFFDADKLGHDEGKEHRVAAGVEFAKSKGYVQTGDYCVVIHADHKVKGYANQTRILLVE
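ATP generated from ADP (0.1 mM) and PEP (0.5 mM) by 0.1 nM LmPK over 1 h at room temperature (pH 7.2 imidazole buffer) was detected by coupled luciferase luminescence. Values were normalized to uninhibited and no-enzyme wells.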
RE007 growth inh: less growth of the S. pombe RE007 Vpr strain | Potency, µM (doses to about 92.2 µM), without a hit: top-dose activity change, negative = less growth, most hits filed as inhibitors | actives 0.21% (n = 360,000) | S. pombe RE007 Vpr strain, BacTiter-Glo ATP luminescence, 24 h; active = well fitted falling curve with a large enough effect; inconclusive = small, poorly fitted or top-dose-only effect; inactive = no such curve, though single readings can be large or run the other way; note: potency is the fitted concentration of half-maximal effect; % is set by controls: 0 for no effect and ±100 for the full control effect; nearly all actives have a fitted effect of over 50% in size
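Fission yeast RE007 carrying one integrated HIV-1 vpr copy, seeded at OD 0.01 in PMG+AL medium with 23 nL pinned compound. Grown 24 h at 30 degrees; viability read by BacTiter-Glo luminescence after 5 min.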
FBPA Giardia inh: blocks Giardia fructose-bisphosphate aldolase activity. actives 0.71% (n = 290,000). purified Giardia FBPA. AID 2451. Potency, µM (highest dose often 59.6 µM), for the others: top-dose activity, negative = inhibition, actives largely listed as inhibitors; note: potency is the fitted concentration of half-maximal effect; % is set by controls: 0 for no effect and ±100 for the full control effect; nearly all actives have a fitted effect of over 55% in size
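Giardia FBPA (40 nM reagent) was preincubated 10 min at RT with compound (up to 57.5 uM final), then substrate plus GAPDH/TPI/NAD/arsenate coupling system with diaphorase/resazurin was added; resorufin fluorescence (525/598 nm) was read after 20 min.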
CHX counter: affects cycloheximide protein synthesis inhibition readout, counter-screen. cell reporter, cycloheximide protein synthesis inhibition counterscreen. max response, %. actives 12% (n = 300,000). AID 2314; in the data active = max response mostly above about 13%, no sharp cut-off; inactive = mostly below about 14%; note: read at 38.3 µM for the half of the compounds with a filed dose; 0% is about no effect
Shiga toxin inh: inhibitors of Shiga toxin in Vero cells; Vero cells, Shiga toxin protein synthesis inhibition reporter; inhibition, % at 38.7 µM; actives 9.2% (n = 290,000); in the data active = inhibition mostly above about 28%, no sharp cut-off; inactive = mostly below about 43%; note: 0% is about no effect
TbPYK inhibitor: blocks Trypanosoma brucei pyruvate kinase; Potency, µM (series often up to 76.8 µM), for the others: at the highest dose activity, negative = inhibition, most hits filed as inhibitors; actives 0.12% (n = 410,000); Q57TT1; TbPYK enzyme, Kinase-Glo Plus ATP luminescence, 45 min; note: potency is the fitted concentration of half-maximal effect; % is set by controls: 0 for no effect and ±100 for the full control effect; nearly all actives have a fitted effect of over 50% in size
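Luminescence from Kinase-Glo Plus, added after a 45-minute room-temperature reaction, served as the end-point read-out. The enzyme and substrate were preincubated with compound before ADP (130 uM final) initiated turnover. Concentration-effect curves came from normalized qHTS data.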
An asterisk follows results filed as active; ? = inconclusive; . = no result given; [ ] = dose if it differs, or a comment. The sample as a whole holds a higher share of hits than the screen did. Unless noted, calls come from the whole dose curve; as a rule, active = well fitted curve in the direction sought with a large enough effect; inconclusive = small, poorly fitted or top-dose-only effect, or another doubt; inactive = no such curve, though single readings can be large; an effect the other way counts as inactive or inconclusive.

SMILES | LmPK inhibitor | RE007 growth inh | FBPA Giardia inh | CHX counter | Shiga toxin inh | TbPYK inhibitor
Cc1ccc(NC(=O)c2cc(C)nc3ccccc23)cc1 | -4% | 8% | 13% | 2 | -16 | -2%
CC(C)c1ccc(S(=O)(=O)c2nnn3c2nc(N2CCOCC2)c2sccc23)cc1 | . | . | . | . | . | 4%
COc1cccc(/C=C(\C#N)c2nc3ccccc3c(=O)[nH]2)c1OC | . | . | . | . | . | -10%
Cc1ccc(OC(=O)c2snnc2C)cc1C | . | . | . | . | . | -3%
CC(C)(C)/C(O)=C/c1nc2ccccc2oc1=O | 2% | -26% | -1% | 4 | -7 | 3%
O=C(COC(=O)c1cc2ccccc2oc1=O)Nc1cccc(S(=O)(=O)N2CCCCCC2)c1 | -1% | 11% | 0% | 27* | 64* | -6%
COc1cccc(N=c2oc3ccccc3cc2-c2nc3ccccc3[nH]2)c1 | -15% | ? | 0% | 38* | 63* | -1%
CC(=O)Nc1ccc2nc(-c3ccccn3)[nH]c2c1 | -25% | 7% | ? | 46* | 74* | -4%
Cc1cccc(N2CCN(Cc3cc(=O)oc4cc(C)ccc34)CC2C)c1 (stereo not given) | . | . | . | . | . | -3%
CC(C)(C)c1ccc(NC(=O)COC(=O)CCN2C(=O)c3cccc([N+](=O)[O-])c3C2=O)cc1 | 0% | -1% | -2% | 18* | 7 | 3%
Cc1ccc(OCc2cc(C(=O)N(C)CCc3ccccn3)no2)cc1C | 6% | -3% | 0% | 83* | 109* | -10%
NC(N)=Nc1nc(CSCC/C(N)=N\S(N)(=O)=O)cs1 | . | . | -1% | . | . | .
COc1ccc(NC(=O)/C=C/c2ccco2)cn1 | -2% | 2% | -27% | 36* | 90* | -1%
Cc1cccc(C(=O)Oc2ccccc2/C=N/Nc2ccc([N+](=O)[O-])cc2)c1 | 1% | 1% | -1% | -2 | -15 | 1%
COc1cccc(NC(=O)Cc2csc(COc3cccc(C)c3)n2)c1 | . | . | . | . | . | -1%
C/C(=N\Nc1ccccn1)c1cccs1 | -2% | -1% | -25% | 46* | 93* | 1%
CCOc1ccccc1CNC(=O)CN1C(=O)CCn2nc(-c3cn(C)c4ccccc34)cc21 | . | . | . | . | . | -6%
CCOC(=O)c1c(-c2ccccc2)csc1NC(=O)CSc1nnnn1C | -3% | -17% | -9% | 4 | -4 | -2%
COc1cc(NC(=O)CCS(=O)(=O)c2ccc3c(c2)CC(=O)N3C)cc(OC)c1OC | . | . | . | . | . | 2%
COc1ccccc1N1CCN(/N=C/C=C\c2ccco2)CC1 | -8% | -16% | 0% | 41* | 53* | -6%
O=C(Nc1ccc2c(c1)oc1ccccc12)c1ccc2c(c1)OCO2 | -1% | -12% | 3% | 45* | 73 | 4%
O=C(/C=C/c1ccccc1[N+](=O)[O-])NC1CCCC1 | 0% | -5% | -8% | 19* | 70* | 4%
CC(C)CNC(=O)/C(C#N)=C1\N=C(NC(=O)c2ccco2)c2ccccc21 | -1% | -9% | -12% | 12* | 34 | -4%
COc1ccc(-c2nnc(SCC(=O)NCc3ccco3)o2)cc1 | 3% | -6% | 0% | 22* | 92* | 0%
COc1ccc(CCNC(=O)CCS(=O)(=O)c2cc3c(cc2Cl)NC(=O)CO3)cc1OC | . | . | . | . | . | -3%
SMILES | LmPK inhibitor | RE007 growth inh | FBPA Giardia inh | CHX counter | Shiga toxin inh | TbPYK inhibitor
C/C(=N\NC(=O)c1ccncc1)c1cccc(NC(=O)c2ccc(Cl)s2)c1 | -12% | -7% | . | 31* | 77* | -4%
Cc1noc(C)c1C(=O)Nc1ccc(F)cc1 | 4% | 19% | 2% | 2 | -12 | -4%
CN(C)S(=O)(=O)c1ccc(C(=O)OCC(=O)Nc2sc3c(c2C#N)CCCCC3)cc1 | -1% | -8% | 13% | -4 | 10 | 0%
O=C(Nc1ccccc1C(=O)OCC(=O)c1c[nH]c2ccccc12)c1ccco1 | 1% | -1% | 1% | 57* | 82* | 0%
O=C1CC(c2ccccc2)Cc2[nH]c(=O)c(-c3nc(-c4cccc(Cl)c4)cs3)cc21 (stereo not given) | . | . | . | . | . | -1%
C=CC(C)(O)CC1[C@@]2(C)CCCC(C)(C)C2CC[C@]1(C)O (stereo not given in full) | . | . | -9% | . | . | .
Cc1c(C(=O)Nc2ccccc2)oc2c1C(=O)CC(C)(C)C2 | 0% | -12% | 7% | 33* | 82* | -4%
Cc1ccc(Cl)c(OCC(=O)Nc2cccnc2)c1 | 1% | 14% | . | 58* | 105* | -6%
O=C1C(=O)N(c2nccs2)C(c2ccccc2)/C1=C(\O)c1ccc2c(c1)OCCO2 (stereo not given) | 0% | . | . | 15 | 22 | .
CCOC(=O)c1ccc(NC(=O)C2CCCO2)cc1 (stereo not given) | -9% | -22% | 4% | 32* | 55* | 2%
CN1C=CC(=C2C=CN(C)C=C2)C=C1 | . | . | -8% | 1 | 3 | .
CCCN(CCC)C(=O)Cn1c(=O)n(-c2cccc(C(F)(F)F)c2)c(=O)c2c(C)c(C)sc21 | . | . | . | . | . | 7%
CC(C)=CCC/C(C)=C/CO/N=C1/C[C@@H](O)[C@@H](O)[C@@H]2[C@@H]3C(=O)N(Cc4ccc5c(c4)OCO5)C(=O)[C@H]3CC[C@@H]12 | . | . | 0%[12.9 µM] | . | . | .
C=CCN(CC=C)CCOc1cc(C)ccc1[N+](=O)[O-] | -6% | -8% | ? | 18* | 40* | 12%
Cc1ccc2c(=O)c3cccc(CC(=O)O)c3oc2c1C | . | . | 27% | -5 | 20 | .
COc1cccc(OCc2nnc(SC)n2C)c1 | -5% | 12% | 3% | 32* | 45 | -12%
CSCC(=O)N1CCc2ccc(NC(=O)c3ccccc3Cl)cc2C1 | -1% | 13% | 5% | 28* | . | -8%
COc1ccc(-c2cn3c(n2)sc2cc(C(=O)NCc4cccs4)ccc23)cc1 | . | . | . | . | . | -3%
CC(C)(C)C(=O)Nc1ccc(-c2csnn2)cc1 | 0% | -14% | 3% | 50* | 44* | -13%
CCn1c(-c2cc(Br)cc(OC)c2O)nc2cc(S(=O)(=O)N(C)C)ccc21 | -4% | 15% | -2% | 2 | 34 | -9%
Cc1ccc(S(=O)(=O)NCC(Nc2cccc(Cl)c2)c2ccccc2)cc1 (stereo not given) | . | . | . | . | . | -7%
CC(C)C1(c2ccsc2)NC(=O)NC1=O (stereo not given) | . | 5% | . | . | . | 4%
Cc1ccccc1NC(=O)COc1ccc2oc3c(c2c1)CCCC3 | . | . | . | . | . | -1%
O=C(COc1cc(Cl)c(Cl)cc1Cl)Nc1cccc(O)c1 | -4% | . | 3% | 38* | 115* | -4%
CSc1ccccc1NC(=O)COc1ccc(Cl)cc1 | 0% | 22% | -6% | 32* | 48* | 3%
